# D1 ag – agonists of human D1 dopamine receptor. HEK293 T-REx D1 cells, calcium flux, agonist mode. activation, % at 2 µM. actives 1% (n = 360,000). AID 504660; in the data active = activation above about 30%
# Target sequence (P21728 whole entry, looked up): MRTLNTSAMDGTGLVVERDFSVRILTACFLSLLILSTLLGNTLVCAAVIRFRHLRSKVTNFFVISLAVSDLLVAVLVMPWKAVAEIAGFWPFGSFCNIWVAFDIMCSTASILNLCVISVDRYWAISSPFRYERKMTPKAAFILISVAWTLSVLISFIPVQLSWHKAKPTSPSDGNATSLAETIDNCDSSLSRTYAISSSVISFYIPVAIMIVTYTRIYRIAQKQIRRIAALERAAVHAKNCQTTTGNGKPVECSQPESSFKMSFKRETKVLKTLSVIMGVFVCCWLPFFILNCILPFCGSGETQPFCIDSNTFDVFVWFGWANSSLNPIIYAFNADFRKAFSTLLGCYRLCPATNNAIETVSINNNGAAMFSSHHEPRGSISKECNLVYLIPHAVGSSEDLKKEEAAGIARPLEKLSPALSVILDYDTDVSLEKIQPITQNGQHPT
#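 Tetracycline-induced HEK293 TREx D1 cells, force-coupled to calcium signalling, were dye-loaded with a no-wash calcium kit. Compound was pin-added after a 10 s baseline. Fluorescence was read kinetically at 1 cycle/s for 180 s, with calcium rises flagged as agonism.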
# DRD3 agonist – activates the human D3 dopamine receptor | P35462 | D3R DiscoveRx beta-arrestin cells, luminescence, 90 min | max activation, % | actives 0.58% (n = 410,000) | AID 652048; in the data active = max activation above about 30%
#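 Cells at 1500/well, incubated overnight, then treated with pinned compounds (dopamine as control) for 90 min at 37 degrees C. DiscoveRx reagent added for 30 - 60 minutes at room temperature; luminescence read.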
# D1 antag – human D1 dopamine receptor antagonism; P21728; HEK293 TREx D1 cells, calcium flux, dopamine EC80; hits give low values; activity change, negative = inhibition, % at 10 µM; actives 3.2% (n = 360,000); in the data active = activity change below about -30%
#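 Inducible Hek293 Trex D1 cells (tetracycline, overnight, 30 C). Calcium dye 30–90 min RT. Antagonist mode: EC80 dopamine added after 180 s compound read.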
# D1 PAM – enhances dopamine response at the human D1 receptor; HEK293 TREx D1 cells, calcium flux, dopamine EC20 potentiation; actives 0.036% (n = 360,000); potentiation, % at 10 µM; AID 504651; in the data active = potentiation above about 30%
# DRD3 antagonist – D3 dopamine receptor (human) antagonism | AID 652054 | max response, negative = inhibition, % | actives 2.5% (n = 360,000) | D3R cells, DiscoveRx beta-arrestin luminescence, antagonist mode; hits give low values; in the data active = max response below about -50%; inconclusive = no clear call, values can overlap the other calls
#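 Cells expressing the human receptor were seeded at 1500 cells/well, incubated overnight at 37 degrees C in 5% CO2, then exposed to library compounds with dopamine controls for 90 minutes at 37 degrees C before luminescent detection.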
# Hits are given with their value; 0 = inactive; ? = inconclusive; - = not tested or not shown. Sampled rows, rich in hits. Any-hit rate of the full collection: about 6%.
SMILES,D1 ag,DRD3 agonist,D1 antag,D1 PAM,DRD3 antagonist
CC(C)(C)OC(=O)[C@H]1[C@H](c2ccc([N+](=O)[O-])cc2)C2(C(=O)c3ccccc3C2=O)C2c3ccccc3C=NN21 (some centres undefined),0,0,0,0,-59
O=C(C(Cc1ccccc1)n1cccc1)N1CCN(c2ccccc2)CC1 (centres undefined),0,0,0,-,0
CCc1c(C)sc2c1CCN(Cc1ccc(F)cc1)C2c1ccccc1 (centres undefined),0,0,0,0,-
Cc1cc(C)c(NC(=O)Nc2ccc3snnc3c2)c(C)c1,0,0,0,0,-
COC(=O)c1ccc(-n2nnnc2SCC(=O)N2CCCCC2)cc1,0,0,-30.2,0,0
O=C(O)CCn1cnc2onc(-c3ccccc3Cl)c2c1=O,0,0,0,0,-
COc1ccc(NC(=O)C2Cc3c(-c4cccc(C(C)=O)c4)ccnc3O2)cc1OC (centres undefined),-,0,-,-,0
COC(=O)C1CCCCN1C(=O)c1cc(COc2cccc3cnccc23)on1 (centres undefined),0,-,-43,0,-
Cc1cn([C@H]2C[C@H](O)[C@@H](CNCc3ccc(-c4cc(Cl)ccc4C(F)(F)F)o3)O2)c(=O)[nH]c1=O,-,0,-,-,-75.1
CC(=O)Nc1ccc2c(c1)CN(c1cc(C)ccc1C)CO2,0,0,-37,0,0
CCOc1ccc(CN(C)C(=O)CNC(=O)c2ccccc2)cc1,0,0,0,0,0
Cc1ccc(CSc2nc(=O)c3c(C)cc(C)nc3n2C2CC2)cc1,0,0,0,0,-
COc1ccc(-c2noc(CCC(=O)NCc3ccc(OC)cc3OC)n2)cc1,0,0,0,0,-
CCN1C(=O)/C(=c2\o/c(=C3\C=Cc4ccccc4N3CC)c(=O)n2CC)SC1=S,0,0,0,0,0
CCOC(=O)C1=C(CSc2nccn2C)NC(=O)NC1c1cc(C)ccc1C (centres undefined),0,0,0,0,0
O=C(NCc1cccs1)c1ccc(N2CCCC2=O)cc1,0,0,0,0,0
CCN(CC)c1ccc(/C=C(/C#N)c2nc3ccc(C)cc3[nH]2)c(OC(C)C)c1,100,0,0,0,?
O=C(Cc1ccc(NC(=O)N2CCSc3ncccc32)cc1)NCc1ccccc1,0,0,0,0,-
CCc1nc2c(OCc3cc(Cl)cc(Cl)c3)cccn2c1N(C)C(=O)CC(C)C,-,0,-,-,-66
Cn1c(=O)c([N+](=O)[O-])c(Cl)c2ccccc21,0,0,0,0,-85
CC(Oc1ccccc1)C(=O)NC1CCCCCCC1 (centres undefined),0,0,0,0,0
COc1ccc(OCC#CCNC(C)(C)C)cc1,0,0,0,0,-69
CCOc1ccc(C(=O)CCC(=O)NNC(=O)CCN2CCN(c3ccccc3)CC2)cc1,-,0,-,-,-63.2
Cn1c(=O)n(CC(=O)NC2CCCCC2)c(=O)c2ccccc21,0,0,0,0,-58.5
CCOc1ccc(S(=O)(=O)n2nc(C)c(S(=O)(=O)N3CCCCC3)c2C)cc1,0,0,0,0,-
SMILES,D1 ag,DRD3 agonist,D1 antag,D1 PAM,DRD3 antagonist
Cc1cc2c(s1)Nc1ccccc1N=C2N1CCN(C)CC1,-,-,-89.1,-,?
CCOc1ccc(NC(=O)CSc2nc(-c3ccc(F)cc3)cc(C(F)(F)F)c2C#N)cc1,0,0,0,0,-
CC(C(=O)O)c1ccc2c(c1)CC(=O)c1ccccc1S2 (centres undefined),-,0,-,-,-
CCN(c1cccc(C)c1)S(=O)(=O)c1cc(Br)cc2c1N(C(C)=O)C(C)C2 (centres undefined),0,0,0,0,-
FC(F)(F)c1cnc(Oc2cccc3ccccc23)c(Cl)c1,0,0,0,0,0
CC(=O)c1ccc(OCC(O)CN2CCOCC2)cc1 (centres undefined),0,0,-35.1,0,0
COc1ccccc1CNC(=O)c1cnc2sc(N3CCOCC3)nn2c1=O,0,0,0,0,-
O=C(Nc1ccc(Oc2cccc(C(F)(F)F)c2)nc1)c1ccccc1,0,0,0,0,0
COc1ccc(C(C)=O)cc1CSc1nc(Nc2ccc(F)c(F)c2)c2ccccc2n1,0,0,0,0,-
O=S(=O)(Nc1ccc(N=Nc2ccc(O)c3ccccc23)cc1)c1ccccc1,0,0,0,0,?
Cc1ccc(NC(=O)Cn2c(SCc3ccc(F)cc3)nc3cccnc32)cc1F,0,0,0,0,-
CC(C)C[C@H](N)c1nnc(S(=O)(=O)Cc2ccc(F)cc2)o1,0,0,-70.3,0,?
O=C(O)CCCN1C(=O)/C(=C/c2cn(-c3ccccc3)nc2-c2cccs2)SC1=S,50.6,0,-36.6,0,0
Cc1cccc(Oc2ccc(NC(=O)C3=CC=CN4CCS(=O)(=O)N=C34)cc2)c1,0,0,-36,0,0
COc1ccccc1N/C=C/c1onc(C)c1[N+](=O)[O-],140,0,0,0,0
COc1ccc(CCNC(=O)CCC(=O)N2CC(C)Oc3ccc(Cl)cc32)cc1OC (centres undefined),0,0,-57.6,0,0
COc1ccc(CCNC(=O)CCc2c(C)nc3cc(-c4ccccc4OC)nn3c2C)c(OC)c1,0,0,0,0,-
O=C(C1CCN(S(=O)(=O)c2cccnc2)CC1)N1CCN(c2cccc(Cl)c2)CC1,0,0,-83,0,0
CC(O)CN(C)C (centres undefined),-,0,-,-,-
COc1ccc(-c2ccc(-c3noc(-c4ccccc4)n3)c(OC)n2)cc1,0,0,-46,0,0
O=C(NNC(=O)c1cccnc1)Nc1ccc(Cl)c(Cl)c1,0,0,0,0,0
O=C(Nc1ccc([N+](=O)[O-])cc1)Nc1ccc(Cl)cc1F,0,0,0,0,0
Cc1snc(S(=O)(=O)/C(C#N)=N/Nc2ccc(C(F)(F)F)cc2)c1C#N,0,0,0,0,-91
Cn1cc(-c2nnnn2-c2cccc(C(F)(F)F)c2)c(C(F)(F)F)n1,0,0,-37,0,0
CN(C)c1ccc(C(CNC(=O)c2ccccc2Cl)N2CCCC2)cc1 (centres undefined),0,0,0,0,-
COc1ccc([C@]23Cc4ccccc4C(O2)c2c(cc(C)n(Cc4ccccc4)c2=O)O3)cc1,0,-,0,0,-
O=C(NCc1ccc(F)cc1)C1CCN(S(=O)(=O)c2ccc(Br)s2)CC1,0,0,-30,0,0
COc1ccc(NC(=O)N(CCC(C)C)C(C)c2ccccn2)c(OC)c1 (centres undefined),0,0,0,0,-53
Nc1cc(N)nc(CS)n1,0,0,-54.0,0,0
C=CCc1ccccc1OCC(O)CN1CCN(c2ccccc2OC)CC1 (centres undefined),0,0,-43,0,-139

# Screening results from PubChem.
